In the library only some 19% were active in any assay of this set; here they are far more common.
TDP1 cell CPT = growth inhibition of DT40 Tdp1-/-;hTDP1 cells with camptothecin (screen for TDP1 inhibitors) | chicken DT40 Tdp1-/-;hTDP1 cells + 20 nM CPT, ATP luminescence, 48 h | Potency, µM (series often up to 46.2 µM), inactives show at the highest dose activity change, negative = growth inhibition, most hits filed as inhibitors | hit rate 12% among 420,000; further: potency means the concentration at half of the fitted maximal effect; nearly all actives have a fitted effect of over 55% in size
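Chicken DT40 Tdp1-/- cells stably complemented with human TDP1 were seeded at 400 cells/well in medium containing 20 nM camptothecin, exposed to pin-transferred compounds, and grown at 37 °C for at least 48 hr. Viability was read as ATP luminescence.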
TDP1 cell noCPT = qHTS for Inhibitors of human tyrosyl-DNA phosphodiesterase 1 (TDP1): qHTS in cells in absence of CPT; DT40 Tdp1-/- hTDP1 cells, no CPT, ATP luminescence, 48 h; Potency, µM (highest dose often 46.2 µM), for the others: at the top dose activity change, negative = growth inhibition, most hits filed as inhibitors; hit rate 15% among 420,000; further: potency means the concentration at half of the fitted maximal effect; nearly all actives have a fitted effect of over 55% in size
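Chicken DT40 Tdp1-/- cells complemented with human TDP1, screened without camptothecin (DMSO vehicle only), 400 cells/well. Compounds pin-transferred, cells incubated at 37 °C for at least 48 hr. Growth read as ATP-dependent luminescence (CellTiter-Glo, 30 min at RT).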
HT1080 IDH1KD tx = kills HT-1080 cells with IDH1 knockdown; HT-1080 IDH1 knockdown viability, ATP luminescence, 48 h; Potency, µM (doses to about 46.1 µM), inactives show at the top dose activity, negative = toxicity, most hits filed as cytotoxic; hit rate 2% among 360,000; AID 686971;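 further: potency means the concentration at half of the fitted maximal effect; 0% = DMSO wells and -100% = cell-free medium wells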
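CellTiter-Glo luminescence after 48 h compound exposure at 37 degrees C of IDH1-knockdown HT-1080 cells in 5% FBS RPMI. %Activity scaled between DMSO wells and cell-free media wells, with curves fitted and assigned curve classes.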
IL-1B inflam inh = blocks inflammasome-driven IL-1 beta release. hit rate 4.7% among 360,000. activity change, % at 57.5 µM. THP-1 LPS/ATP IL-1B secretion, AlphaLISA, 16 h; hits give low values. AID 743279; in the data active means activity change below about -50%; inconclusive means mostly about -30% to -49%
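THP-1 cells pretreated 1 hr with compounds (up to 57.5 uM final), then stimulated with LPS (250 ng/mL final) plus ATP (1.25 mM final); secreted IL-1B measured by AlphaLISA after 16 hr, decreased signal indicating inhibition.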
HT1080NT lethal = kills 2HG-producing HT-1080-NT fibrosarcoma cells. HT-1080-NT fibrosarcoma viability, CellTiter-Glo ATP luminescence, 48 h. Potency, µM (doses to about 46.1 µM), for inactives: at the highest dose activity, negative = less viability, hits mostly cytotoxic. hit rate 1.6% among 360,000;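 further: NT is the 2HG producing partner of a matched IDH1 knockdown line; potency means the concentration at half of the fitted maximal effect; 0% = DMSO-treated cells and -100% = media-only wells without cells; nearly all actives have a fitted effect of over 55% in size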
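Toxicity toward the 2HG-producing NT line was scored as %Activity, normalised to DMSO and no-cell wells, from CellTiter-Glo luminescence after 48 hours' treatment.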
* hit, by the source's call; u = inconclusive; x = no result given; ! = repeats disagree; [ ] = dose if it differs, or a comment. Unless noted, the call rests on the fitted dose curve; in most records, active means well fitted curve in the direction sought with a large enough effect; inconclusive means small, poorly fitted or top-dose-only effect, or another doubt; inactive means no such curve, though single readings can be large; an effect the other way counts as inactive or inconclusive. Unless noted, on the % scale 0 is the no-effect control and ±100 the full control effect.

SMILES	TDP1 cell CPT	TDP1 cell noCPT	HT1080 IDH1KD tx	IL-1B inflam inh	HT1080NT lethal
COc1c(C)c2c(c(O)c1C/C=C(\C)CCC(=O)OCCN1CCOCC1)C(=O)OC2	0.13µM*	0.17µM*	x	x	x
CC(=O)Oc1ccccc1Cn1c(C)c(C(=O)N(C)Cc2ccc(F)cc2)sc1=O	u	u	-18%	-9	2%
N#C/C(=C(/O)c1ccccc1F)c1nc2cc(C(F)(F)F)ccc2s1	u	u	-8%	-9	-7%
COc1cccc(C(=O)N(Cc2cccnc2)c2nc3c(OC)ccc(C)c3s2)c1OC	u	23µM*	x	x	x
O=c1[nH]c(C2CCN(S(=O)(=O)c3ccc(S(=O)(=O)NC4CC4)cc3)CC2)nc2c1nnn2Cc1ccccc1	-4%	-18%	-20%	u	u
COc1cccc(-c2nnc(NC(C)=O)o2)c1	1%	-4%	2%	-14	1%
O=c1[nH]c2ccc(Cl)cc2c(-c2ccccc2)c1N1CCOCC1	-22%	-6%	0%	0	-2%
CCn1cc2nc(SCC(=O)Nc3ccc(OC)c(OC)c3)n(Cc3ccc(OC)cc3)c(=O)c2n1	u	u	-18%	0	-21%
O=C(CCN1C(=O)/C(=C/c2ccc(F)cc2)SC1=S)NNC(=O)c1cccnc1	u	9.2µM*	-10%	0	-1%
O=C(c1ccco1)N1CCN(Cc2cc(=O)c(OCc3ccccc3F)co2)CC1	-14%	-4%	-5%	2	14%
CSc1ncccc1C(=O)OCC(=O)c1cccc(Br)c1	-6%	-12%	15%	-16	3%
O=c1[nH]c(CSc2nnc(NCCCN3CCOCC3)s2)nc2cc(Cl)ccc12	-29%	0%	2%	-6	12%
O=c1[nH]c(C2CCN(S(=O)(=O)/C=C/c3ccccc3)CC2)nc2c1nnn2Cc1ccc(F)cc1	21µM*	18µM*	-26%	-54*	u
CCc1ccccc1NC(=O)CCn1nc(C)c2c(C)n(-c3ccccc3)nc2c1=O	2%	-3%	x	x	x
COc1c(C)cc(C(=O)C2CCCN(Cc3cccc4nccnc34)C2)cc1C (stereo not given)	u	16µM*	-10%	-3	-13%
Cc1ccc2c(c1)N(C(=O)c1ccco1)C(C)(C)c1ssc(=S)c1-2	-28%	u	-21%	-25	1%
CC(C)n1cc(CN2CCC(C(=O)Nc3cccc(-c4cscn4)c3)CC2)cn1	-15%	-2%	-18%	-8	-2%
Cc1cccc2cc(/C=N/NC(=O)[C@H]3C[C@@H]3c3ccccc3)c(Cl)nc12	-1%	0%	-1%	31	-7%
O=C(Cc1ccccc1)Nc1ccc(C(=O)NCC2COc3ccccc3O2)cc1 (stereo not given)	9%	u	-17%	-27	u
O=C(CN1CCN(c2ccccc2O)CC1)Nc1ccnn1C1CCCC1	21µM*	21µM*	-13%	-7	-2%
Cn1c(=O)cc(OCCCC(=O)Nc2ccc(F)cc2)c2ccccc21	13µM*	15µM*	x	x	x
CCC1=Nc2cc(C(=O)NCCN3CCCC3)ccc2Sc2ccccc21	u	u	3%	-1	4%
O=C(O)CSc1nc(-c2cccs2)cc(C(F)(F)F)n1	0%	-19%	7%	u	0%
CC(NC(=O)Nc1cc(Cl)ccc1Cl)c1c(-n2cccc2)sc2c1CCCC2 (stereo not given)	u	18µM*	x	x	x
CC(C)C(NC(=O)c1ccc(C(C)(C)C)cc1)C(=O)NCCc1ccccn1 (stereo not given)	u	21µM*	8%	29	8%
SMILES	TDP1 cell CPT	TDP1 cell noCPT	HT1080 IDH1KD tx	IL-1B inflam inh	HT1080NT lethal
O=C(CCc1nc(-c2ccc(F)cc2)no1)Nc1cccc(C(=O)NC2CC2)c1	u	16µM*	2%	18	0%
OC(c1ccccc1)(c1nc(-c2ccccc2)cs1)C(F)(F)F (stereo not given)	18µM*	21µM*	u	-29	21µM*
CO/N=C/C(C#N)=C/c1cc(C(=O)c2ccccc2)cn1C	-20%	21µM*	-18%	-12	-13%
Cc1cccc(CC(Cc2nc3ccccc3[nH]2)c2nc3ccccc3[nH]2)c1 (stereo not given)	16µM*	u	26µM*	-75*	18µM*
Cc1ccc(C2=NS(=O)(=O)N(C)C(C(=O)NC3CCCCC3)=C2)cc1	-11%	-24%	-1%	5	1%
O=C(OCc1cn([C@H]2C[C@H](c3ccccc3)N(CC3CCCCC3)C[C@@H]2O)nn1)c1ccccc1	u	u	-7%	23	-6%
OCC1(CCOc2ccccc2)CCN(CC2=Cc3cc(Cl)ccc3OC2)CC1	18µM*	21µM*	18µM*	-93*	-22%
COc1ccc(NC(=O)C2=CC(c3ccco3)=NS(=O)(=O)N2C)cc1OC	8%	-10%	9%	1	15%
CN(Cc1ccco1)c1cc(-c2ccoc2)ncn1	-19%	-2%	x	x	x
CC1CCN(c2cc(N3CCN(C(=O)c4ccc(F)c(F)c4)CC3)c([N+](=O)[O-])cc2F)CC1	u	23µM*	3%	-26	-2%
Clc1ccc(Nc2ncnc3c2cnn3-c2ccccc2)cc1	u	u	-8%	-53*	-11%
O=C(C(=Cc1ccccc1)CN1CCCCC1)c1ccccc1	0.73µM*	1.5µM*	4.6µM*	-104*	u
CCC(CO)Oc1cc(NC(=O)c2ccccc2Cl)c2ncn(C(C)C)c2c1 (stereo not given)	-22%	-12%	-4%	-16	-4%
COC(=O)[C@@]12OC[C@]34[C@H]([C@@H](O)[C@@H]1O)[C@@]1(C)C(=O)C(O[C@@H]5OC(CO)[C@@H](O)[C@@H](O)[C@@H]5O)=C[C@@H](C)[C@@H]1C[C@H]3OC(=O)[C@H](OC(=O)/C=C(\C)C(C)(C)OC(C)=O)[C@@H]24 (stereo not given in full)	5.2µM*	3.3µM*	u	-56*	u
CC(C)Oc1ccc(CNC(=O)CN2C(=O)c3cccnc3Oc3ccc(Cl)cc32)cc1	16µM*	18µM*	x	x	x
O=C(CNc1cc(S(=O)(=O)N2CCCC2)ccc1OCC(F)(F)F)Nc1ccc(SC(F)F)cc1	1.8µM*	3.7µM*	-27%	-68*	-27%
COc1ccc(/C=C(/NC(=O)c2ccccc2)C(=O)N/N=C/c2cccs2)cc1OC	-2%	-3%	3%	-16	0%
NC(=O)C1CCN(c2ncnc3c2c(-c2ccccc2)cn3-c2ccccc2)CC1	u	u	1%	-18	2%
COCCn1c(=S)[nH]c2cc(C(=O)NCCCN3CCOCC3)ccc2c1=O	3%	-4%	9%	54	-2%
